Data reported in PubChem BioAssay (Tox21).
Inconclusive results are not listed. Active and inactive are the calls of the source. Calls follow the shape of the dose curve; as a rule, active = well fitted curve in the direction sought with a large enough effect in the repeat runs; inconclusive = weak or mixed curves; inactive = no such curve, though single readings can be large; an effect the other way counts as inactive or inconclusive. Where a SMILES comes first, the peptide text is derived from it. [ ]: non-standard residue; d: D form. pGlu = O=C1CC[C@@H](C(=O)O)N1

Columns and labels:
[1] = qHTS RealTime-Glo MT Cell Viability Assay in HepG2 cells - 8 hour (AID 1224873); details: RealTime-Glo luminescence; series mostly up to 76.8 µM; also: nearly all actives have a fitted effect of over 55% in size
Method in brief: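 HepG2 cells (600/well) mixed with RealTime-Glo MT reagent, settled 5 h at 37 C/5% CO2 before compound addition. Nonlytic NanoLuc luminescence from viable-cell prosubstrate reduction read repeatedly during 40 h treatment at 37 C.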

[2] = qHTS RealTime-Glo MT Cell Viability Assay in HEK293 cells - 40 hour (AID 1224874); details: RealTime-Glo luminescence; max response: hits give low values; also: nearly all actives have a fitted effect of over 50% in size
Method in brief: (§1)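 Tox21 screen in HEK293 using RealTime-Glo MT chemistry, with cells and reagent co-dispensed. Luminescence proportional to viable cell number was captured at intervals during 40 h compound exposure at 37 C.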

[3] = A CellTox Green Cytotoxicity Assay to monitor cytotoxicity in HEK293 cells - 24 hour (AID 1224875); details: CellTox Green fluorescence, hits give high values; series mostly up to 76.8 µM; also: nearly all actives have a fitted effect of over 45% in size
Method in brief: (§2)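 Seeding of HEK293 cells together with cytotoxicity dye preceded a 5 h incubation at 37 C/5% CO2. Test compounds in DMSO were then added and fluorescence monitored across 40 h.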

[4] = A CellTox Green Cytotoxicity Assay to monitor cytotoxicity in HepG2 cells - 16 hour (AID 1224876); details: CellTox Green fluorescence; series mostly up to 76.8 µM; also: nearly all actives have a fitted effect of over 45% in size
Method in brief: (§3)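 Nonlytic assay: viable cells exclude the dye, so fluorescence scales with cell death. HepG2 at 600 cells/well, compounds added after 5 h, signal read across 40 h.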

[5] = qHTS RealTime-Glo MT Cell Viability Assay in HepG2 cells - 32 hour (AID 1224877); details: RealTime-Glo luminescence; series mostly up to 76.8 µM; also: nearly all actives have a fitted effect of over 55% in size
Method in brief: (§4)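 Viability was tracked continuously by NanoLuc luminescence from prosubstrate reduced by living HepG2 cells, at successive time points over 40 h of compound exposure. Cells with reagent were preincubated 5 h at 37 °C before compound addition.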

[6] = A CellTox Green Cytotoxicity Assay to monitor cytotoxicity in HepG2 cells - 24 hour (AID 1224878); details: CellTox Green fluorescence; series mostly up to 76.8 µM; also: nearly all actives have a fitted effect of over 45% in size
Method in brief: as §3

[7] = A CellTox Green Cytotoxicity Assay to monitor cytotoxicity in HepG2 cells - 40 hour (AID 1224879); details: CellTox Green fluorescence; series mostly up to 76.8 µM; also: nearly all actives have a fitted effect of over 40% in size
Method in brief: as §3

[8] = qHTS RealTime-Glo MT Cell Viability Assay in HEK293 cells - 0 hour (AID 1224880); details: RealTime-Glo luminescence; series mostly up to 76.8 µM; also: top concentration of the series differs between compounds; nearly all actives have a fitted effect of over 45% in size
Method in brief: as §1

[9] = A CellTox Green Cytotoxicity Assay to monitor cytotoxicity in HEK293 cells - 32 hour (AID 1224881); details: CellTox Green fluorescence; series mostly up to 76.8 µM; also: nearly all actives have a fitted effect of over 40% in size
Method in brief: as §2

[10] = A CellTox Green Cytotoxicity Assay to monitor cytotoxicity in HepG2 cells - 0 hour (AID 1224882); details: CellTox Green fluorescence; series mostly up to 76.8 µM; also: nearly all actives have a fitted effect of over 35% in size
Method in brief: as §3

[11] = A CellTox Green Cytotoxicity Assay to monitor cytotoxicity in HepG2 cells - 32 hour (AID 1224883); details: CellTox Green fluorescence; series mostly up to 76.8 µM; also: nearly all actives have a fitted effect of over 50% in size
Method in brief: as §3

[12] = A CellTox Green Cytotoxicity Assay to monitor cytotoxicity in HEK293 cells - 8 hour (AID 1224884); details: CellTox Green fluorescence; series mostly up to 76.8 µM; also: nearly all actives have a fitted effect of over 35% in size
Method in brief: as §2

[13] = qHTS RealTime-Glo MT Cell Viability Assay in HepG2 cells - 16 hour (AID 1224885); details: RealTime-Glo luminescence; series mostly up to 76.8 µM; also: nearly all actives have a fitted effect of over 50% in size
Method in brief: as §4

[14] = qHTS RealTime-Glo MT Cell Viability Assay in HEK293 cells - 24 hour (AID 1224886); details: RealTime-Glo luminescence; series mostly up to 76.8 µM; also: top concentration of the series differs between compounds; nearly all actives have a fitted effect of over 50% in size
Method in brief: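 Viability tracked continuously by luminescence as live cells reduce a prosubstrate for NanoLuc; HEK293 cells preincubated 5 h, compound-treated at 37 C, and read at 0, 8, 16, 24, 32 and 40 h.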

[15] = qHTS RealTime-Glo MT Cell Viability Assay in HEK293 cells - 8 hour (AID 1224887); details: RealTime-Glo luminescence; series mostly up to 76.8 µM
Method in brief: as §1

[16] = A CellTox Green Cytotoxicity Assay to monitor cytotoxicity in HEK293 cells - 16 hour (AID 1224888); details: CellTox Green fluorescence, hits give high values; series mostly up to 76.8 µM; also: nearly all actives have a fitted effect of over 35% in size
Method in brief: as §2

[17] = qHTS RealTime-Glo MT Cell Viability Assay in HepG2 cells - 0 hour (AID 1224889); details: RealTime-Glo luminescence; series mostly up to 76.8 µM; also: nearly all actives have a fitted effect of over 50% in size
Method in brief: as §4

[18] = A CellTox Green Cytotoxicity Assay to monitor cytotoxicity in HepG2 cells - 8 hour (AID 1224890); details: CellTox Green fluorescence; series mostly up to 76.8 µM; also: nearly all actives have a fitted effect of over 45% in size
Method in brief: as §3

[19] = qHTS assay to identify small molecule antagonists of the estrogen receptor alpha (ER-alpha) signaling pathway using the BG1 cell line in the presence of 0.1 nM 17-beta-estradiol - cell viability counter screen (AID 1259241); details: VM7Luc4E2 (BG1) viability, CellTiter-Fluor protease, 22 h, 0.1 nM estradiol agonist added; series mostly up to 92.4 µM; also: nearly all actives have a fitted effect of over 40% in size
Method in brief: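 CellTiter-Fluor read (30 min, 37C) on ER-alpha/ERE-luc VM7Luc4E2 cells; 22 hr compound treatment; agonist 0.1 nM E2 final; same-well multiplex.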

[20] = qHTS assay to identify small molecule antagonists of the androgen receptor (AR) signaling pathway using the MDA cell line in the presence of 0.5 nM R1881 - cell viability counter screen (AID 1259242); details: MDA-kb2 viability, CellTiter-Fluor protease fluorescence, 16 h; series mostly up to 92.4 µM; also: nearly all actives have a fitted effect of over 45% in size
Method in brief: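 R1881 at 0.5 nM final stimulated MDA-kb2 cells during 16 hr compound treatment at 37C. Cytotoxicity read: CellTiter-Fluor fluorescence after 30 min.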
% is scaled to controls: 0 for no effect and ±100 for the full control effect.

CCCCCCC1CCC(=O)O1 (stereo not given)
inactive: outcome [1] | max response [2] 4.76% | outcome [3] | outcome [4] | Potency [5] | outcome [6] | Potency [7] | Potency [8] | outcome [9] | Potency [10] | Potency [11] | outcome [12] | outcome [13] | Potency [14] | Potency [15] | outcome [16] | Potency [17] | outcome [18] | outcome [19] | outcome [20]

CCCC(C)C(=O)OCC (stereo not given)
inactive: outcome [1] | max response [2] -2.71% | outcome [3] | outcome [4] | Potency [5] | outcome [6] | Potency [7] | Potency [8] | outcome [9] | Potency [10] | Potency [11] | outcome [12] | outcome [13] | Potency [14] | Potency [15] | outcome [16] | Potency [17] | outcome [18] | outcome [20]

Nc1ccccn1
inactive: outcome [1] | max response [2] -3.82% | outcome [3] | outcome [4] | Potency [5] | outcome [6] | Potency [7] | Potency [8] | outcome [9] | Potency [10] | Potency [11] | outcome [12] | outcome [13] | Potency [14] | Potency [15] | outcome [16] | Potency [17] | outcome [18] | outcome [19] | outcome [20]

CC(C)c1ccc2ncccc2c1
inactive: outcome [1] | max response [2] -0.522% | outcome [3] | outcome [4] | Potency [5] | outcome [6] | Potency [7] | Potency [8] | outcome [9] | Potency [10] | Potency [11] | outcome [12] | outcome [13] | Potency [14] | Potency [15] | outcome [16] | Potency [17] | outcome [19] | outcome [20]

CCCCCC(C)N (stereo not given)
inactive: outcome [1] | max response [2] 1.04% | outcome [3] | outcome [4] | Potency [5] | outcome [6] | Potency [7] | Potency [8] | outcome [9] | Potency [10] | Potency [11] | outcome [12] | outcome [13] | Potency [14] | Potency [15] | outcome [16] | Potency [17] | outcome [18] | outcome [19] | outcome [20]

CCNC(=O)[C@@H]1CCCN1C(=O)[C@H](CCCN=C(N)N)NC(=O)[C@H](CC(C)C)NC(=O)CNC(=O)[C@H](Cc1ccc(O)cc1)NC(=O)[C@H](CO)NC(=O)[C@H](Cc1c[nH]c2ccccc12)NC(=O)[C@H](Cc1cnc[nH]1)NC(=O)[C@@H]1CCC(=O)N1 ([pGlu]HWSYGLRP-NHEt)
inactive: outcome [1] | max response [2] 7.73% | outcome [3] | outcome [4] | Potency [5] | outcome [6] | Potency [7] | Potency [8] | outcome [9] | Potency [10] | Potency [11] | outcome [12] | outcome [13] | Potency [14] | Potency [15] | outcome [16] | Potency [17] | outcome [19] | outcome [20]

NC(CCC(=O)O)C(=O)O (stereo not given)
inactive: outcome [1] | max response [2] 16.4% | outcome [3] | outcome [4] | Potency [5] | outcome [6] | Potency [7] | Potency [8] | outcome [9] | Potency [10] | Potency [11] | outcome [12] | outcome [13] | Potency [14] | Potency [15] | outcome [16] | Potency [17] | outcome [18] | outcome [19] | outcome [20]

CCOC(=O)COc1cc(-n2ncc(C(F)(F)F)c(C)c2=O)c(F)cc1Cl
inactive: outcome [1] | max response [2] -4.34% | outcome [3] | outcome [4] | Potency [5] | outcome [6] | Potency [7] | Potency [8] | outcome [9] | Potency [10] | Potency [11] | outcome [12] | outcome [13] | Potency [14] | Potency [15] | outcome [16] | Potency [17] | outcome [19] | outcome [20]

CC(C#N)(CCC(=O)O)N=NC(C)(C#N)CCC(=O)O (stereo not given)
inactive: outcome [1] | max response [2] 3.09% | outcome [3] | outcome [4] | Potency [5] | outcome [6] | Potency [7] | Potency [8] | outcome [9] | Potency [10] | Potency [11] | outcome [12] | outcome [13] | Potency [14] | Potency [15] | outcome [16] | Potency [17] | outcome [18] | outcome [19] | outcome [20]

CN1[C@@H]2CC[C@H]1CC(OC(=O)C(O)c1ccccc1)C2 (stereo not given in full)
inactive: outcome [1] | max response [2] 3.93% | outcome [3] | outcome [4] | Potency [5] | outcome [6] | Potency [7] | Potency [8] | outcome [9] | Potency [10] | Potency [11] | outcome [12] | outcome [13] | Potency [14] | Potency [15] | outcome [16] | Potency [17] | outcome [18] | outcome [19] | outcome [20]

N[C@@H](CCC(=O)O)C(=O)O
inactive: outcome [1] | max response [2] -0.971% | outcome [3] | outcome [4] | Potency [5] | outcome [6] | Potency [7] | Potency [8] | outcome [9] | Potency [10] | Potency [11] | outcome [12] | outcome [13] | Potency [14] | Potency [15] | outcome [16] | Potency [17] | outcome [18] | outcome [19] | outcome [20]

CC12CCC(C(=O)C1=O)C2(C)C (stereo not given)
inactive: outcome [1] | max response [2] -1.01% | outcome [3] | outcome [4] | Potency [5] | outcome [6] | Potency [7] | Potency [8] | outcome [9] | Potency [10] | Potency [11] | outcome [12] | outcome [13] | Potency [14] | Potency [15] | outcome [16] | Potency [17] | outcome [18] | outcome [19] | outcome [20]

O=C(O)Cc1csc(-c2ccc(Cl)cc2)n1
inactive: outcome [1] | max response [2] 1.2% | outcome [3] | outcome [4] | Potency [5] | outcome [6] | Potency [7] | Potency [8] | outcome [9] | Potency [10] | Potency [11] | outcome [12] | outcome [13] | Potency [14] | Potency [15] | outcome [16] | Potency [17] | outcome [19] | outcome [20]
